Measurements reported in ChEMBL document CHEMBL3988442, “University of Dundee, Small-Polar-MMV Screening Library” (2021).

biological target: AMP-activated protein kinase, AMPK (Homo sapiens) (UniProt P54646+O43741+P54619+Q9UGJ0+Q9Y478+Q13131+Q9UGI9); assay: AMP-dependent Kinase enzyme assay. An in vitro enzyme assay that detects ADP turnover that is directly proportional to AMPK activity. This uses naive AMPK that is activated during the assay with MK-8722; assay type: functional; set-up: scale not given: direction of the effect not stated beside the values; details: 30 µM

SMILES	Percent Effect [%]
CCN1CCC(CC(=O)NCc2nc(C)cc(C)n2)CC1	9.34
Cc1cnn(C2CN(CCCOc3ccc(C#N)cc3)C2)c1	-0.666
CC(C)c1nn(C)cc1CNCc1cccc(N(C)C)c1	-15.4
CC(=O)NCc1ccc(C(=O)N2CCCc3c(F)ccc(C)c32)cc1	-0.0493
Cc1cc(NCCc2nc(C)c[nH]2)nc(-c2ccccc2O)n1	17.8
COCCN1CCN(C(=O)C(c2cccc(F)c2)N(C)C)CC1 (stereo not given)	-5.71
CCCNc1ncc(CN2CCC3(CCNC(=O)CC3)CC2)cn1	-1.43
Cn1ccnc1C(O)c1ccccc1N1CCN(CC2CCCC2)CC1 (stereo not given)	16.2
CCNc1ncc(C(=O)NCc2csc(-c3cnccn3)n2)cn1	-2.88
Cc1cnc(N2CCN(C)CC2)nc1-c1ccnn1C	-3.23
COc1ccc(-n2cccn2)c(CN2CCOCC(CN(C)C)C2)c1 (stereo not given)	1.67
COc1cccc(S(=O)(=O)N2CCCCC2CCN2CCCC2=O)c1 (stereo not given)	5.93
CC(C)c1nn(C)c(N(C)C)c1CNCc1ccnc(N(C)C)c1	-12.6
CC1CC(NS(=O)(=O)c2ccc(C(F)(F)F)nc2)C1 (stereo not given)	19.9
CN(Cc1noc(-c2ccccc2)n1)C(=O)CSc1nnc(N)s1	1.22
COc1ccc2nc(CNC(=O)C3CC4(CCNCC4)CN3C)[nH]c2c1 (stereo not given)	-3.99
O=C(NCc1nnc2n1CCC2)c1ccc(Br)s1	-4.78
CN(Cc1cccc(O)c1)Cc1cnn(C)c1	-1.1
O=C(c1cc(C2CC2)nc2onc(-c3ccccc3)c12)N1CCOCC1	4.72
Cc1nc(CNCc2cccc(OC34CCCN(CC3)C4)c2)n[nH]1 (stereo not given)	-7.43

SMILES	Percent Effect [%]
CCC(=O)NC(C)c1ccccc1C (stereo not given)	14.9
Cc1ncsc1C(=O)N[C@@H](Cc1ccccc1)C(N)=O	8.09
C[C@@H]1CN(C(=O)C2(Cn3cccn3)CC2)CC[C@@]1(O)C1CC1	-6.74
CC1(NC(=O)CNC(=O)C(C)(C)C)CCc2ccccc2C1 (stereo not given)	7.71
COCCCN1CCCC(c2nccn2CC2CCC2)C1 (stereo not given)	0.821
COc1ccc(-c2cc3nc(CCNC(=O)CN(C)C)nn3cn2)cc1	15
Cc1cc(CN(CC(N)=O)CC(C)C)no1	-8.69
Cc1cc(NC(=O)C(C)NCCn2cccn2)no1 (stereo not given)	-0.416
COC(=O)C1CN(Cc2cc(F)ccc2Br)CCO1 (stereo not given)	-6.48
O=C(c1cncc(NCC2COc3ccccc3C2)n1)N1CCOCC1 (stereo not given)	7.56
Cc1cnn(C2CN(Cc3nc4cc(Cl)ccc4n3C)C2)c1	-6.13
Cc1nc(C)c(CN2CCOC(Cc3ccccc3Cl)C2)nc1C (stereo not given)	0.455
CCOCC1(CNCc2cc(O)c3cc(C)ccc3n2)CC1	-2.54
CC(=O)N[C@@H]1CN(C(=O)c2cccc(C)c2)C[C@H]1O	8.23
c1ccc(C2Cn3ccnc3CN2Cc2ncc[nH]2)cc1 (stereo not given)	11.3
O=C1CCC2(CCNCC2)CN1Cc1nnc2ccccn12	8.07
CC(CC(=O)c1ccco1)NC(=O)c1ccon1 (stereo not given)	9.56
O=C(NCc1nc[nH]n1)c1cc(COc2ccccc2F)[nH]n1	-3.43
CC(C)N(C)S(=O)(=O)c1ccc2c(c1)CCN(C(=O)c1ccccn1)C2	-446
CS(=O)(=O)N1CCN(C(=O)c2cncs2)CC(C(N)=O)C1 (stereo not given)	9.41
